Assay outcomes deposited in PubChem BioAssay by National Center for Advancing Translational Sciences (NCATS).
TSHR antag: Antagonists of the Thyroid Stimulating Hormone Receptor: HTS campaign | Thyrotropin receptor (Homo sapiens), P16473 | 330,000 compounds, 0.2% hits | activity change, negative = inhibition, % at 11.5 µM | TSHR-expressing cells, TSH-stimulated cAMP HTRF, 2 h; stronger effect = lower value;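 active = activity change below a set negative limit, meaning inhibition stronger than a set level, cut at about -70% in these data; inconclusive = activity change between two set negative limits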; note: % is set by controls: 0 for no effect and ±100 for the full control effect
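Freshly harvested TSHR cells receive pin-tooled compound, then EC80 TSH at 4nM final. After 2 hours at 37 deg C, antibody in lysis buffer and cAMP-d2 are added; 30 minutes at ambient temperature precede the HTRF read.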
TCR activator: Activators of T cell receptors: qHTS campaign | primary human leukocytes, anti-CD3, IL-2 HTRF, 48 h | Potency, µM (doses to about 9.22 µM), for inactives: at the top dose activation of IL-2 secretion, most hits filed as activators | 330,000 tested, under 10 active; note: % of control where 0% means no effect
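Primary human leukocytes incubated 48 hr with anti-CD3 beads plus compound, without co-stimulation. Secreted IL-2 measured by HTRF (europium cryptate/d2 anti-IL-2 pair, 320 nm excitation, 665 nm emission).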
NPSR antag: qHTS Assay for Antagonists of the Neuropeptide S Receptor: cAMP Signal Transduction. Q6W5P4. CHO-NPSR cells, cAMP TR-FRET, antagonist mode. Potency, µM (titrated, usually from 38.3 µM), inactives show at the highest dose activity change, negative = inhibition, most hits filed as inhibitors. 220,000 compounds, 1% hits; note: potency is the fitted concentration of half-maximal effect; % is set by controls: 0 for no effect and ±100 for the full control effect; nearly all actives have a fitted effect of over 50% in size
Coupling enz: qHTS Assay for Inhibitors of Fructose-1,6-bisphosphate Aldolase from Giardia Lamblia: Coupling assay counterscreen; coupling enzyme system counterscreen, AmpLite Red fluorescence; activity change, negative = inhibition, % at 58.2 µM, hits read low; 290,000 compounds, 0.67% hits; in the data active = activity change below about -30%; note: % is set by controls: 0 for no effect and ±100 for the full control effect
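Counterscreen lacking aldolase: glyceraldehyde-3-phosphate coupling-enzyme reagent preincubated 10 min at RT with compound (at 57.5 uM final), then substrate/coupling system with AmpLite Red added; fluorescence read at 525/598 nm after 20 min RT.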
TexasRed fluor: Total Fluorescence Counterscreen for Inhibitors of the Interaction of Thyroid Hormone Receptor and Steroid Receptor Coregulator 2; TRb/SRC2 Texas Red total fluorescence interference; Potency, µM (titrated, usually from 106 µM), without a hit: at the top dose fluorescence change, negative = quenching; 280,000 compounds, 0.29% hits; AID 1479, 2009; active = well fitted curve in either direction with a large enough effect; inconclusive = small, poorly fitted or top-dose-only effect; note: potency is the fitted concentration of half-maximal effect; % is set by controls: 0 for no effect and ±100 for the full control effect
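Human TRb ligand-binding domain at 0.6 uM with 20 nM Texas Red SRC2 peptide in Tris buffer containing 1 uM T3 and 5% DMSO, incubated with compound 5 h at ambient temperature. Total fluorescence (555/632 nm) calculated as parallel + 2 × perpendicular.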
TRb-SRC2 inh: qHTS for Inhibitors of the Interaction of Thyroid Hormone Receptor and Steroid Receptor Coregulator 2. Thyroid hormone receptor beta (Homo sapiens), P10828. TRbeta-SRC2 peptide binding, fluorescence polarization; receptor liganded with 1 µM T3. Potency, µM (doses to about 106 µM), for the others: at the top dose activity change, negative = inhibition, actives largely listed as inhibitors. 280,000 compounds, 0.065% hits;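 note: potency is the fitted concentration of half-maximal effect; plate controls were bound peptide for no effect and peptide without receptor for full effect; nearly all actives have a fitted effect of over 50% in size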
Target sequence (P10828 whole entry, looked up): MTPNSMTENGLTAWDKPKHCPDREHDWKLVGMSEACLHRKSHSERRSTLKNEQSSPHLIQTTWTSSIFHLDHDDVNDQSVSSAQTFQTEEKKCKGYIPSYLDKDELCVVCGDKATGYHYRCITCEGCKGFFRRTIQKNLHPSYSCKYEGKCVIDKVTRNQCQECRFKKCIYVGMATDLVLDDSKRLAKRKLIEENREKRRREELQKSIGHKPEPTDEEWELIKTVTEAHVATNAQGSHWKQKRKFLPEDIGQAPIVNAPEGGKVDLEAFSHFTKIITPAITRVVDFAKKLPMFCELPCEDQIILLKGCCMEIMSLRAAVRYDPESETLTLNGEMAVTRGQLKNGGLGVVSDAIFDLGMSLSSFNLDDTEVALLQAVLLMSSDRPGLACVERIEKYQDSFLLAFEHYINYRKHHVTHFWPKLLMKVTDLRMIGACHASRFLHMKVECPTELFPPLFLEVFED
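Compounds were added to 0.6 uM TRb ligand-binding domain and 20 nM Texas Red-labeled SRC2 peptide in Tris buffer containing 1 uM T3, incubated 5 hr at ambient temperature, then read by fluorescence polarization.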
Starred values were filed as active, the others as inactive; [ ] = dose if it differs, or a comment. A selection: hits, their analogues and other compounds. The true share with any hit is near 1%. Unless noted, calls come from the whole dose curve; as a rule, active = well fitted curve in the direction sought with a large enough effect; inconclusive = small, poorly fitted or top-dose-only effect, or another doubt; inactive = no such curve, though single readings can be large; an effect the other way counts as inactive or inconclusive.

Results for Cn1c(=Nc2ccc(N3CCOCC3)cc2)ccc2ccccc21 ?
TSHR antag: -2.4; TCR activator: -8.2%; NPSR antag: 4.1%[46.1 µM]; Coupling enz: 5.1; TexasRed fluor: -1.6%; TRb-SRC2 inh: -4.4%

How did O=C1SC(Nc2ccc(Cl)cc2)C(=O)N1Cc1ccccc1 (configuration not stated) do in these assays?
TexasRed fluor: 0.0032µM*[quencher]; TRb-SRC2 inh: -15.0%

Results for CCOC(=O)c1c(CSc2ccsc2)n(C)c2cc(Br)c(O)c(CN(C)C)c12 ?
TSHR antag: -1.3; TCR activator: -0.6%; NPSR antag: 12.6µM*; Coupling enz: -2.5; TexasRed fluor: -1.4%; TRb-SRC2 inh: -1.3%

Results for Cc1ccccc1CN1CCC(CNc2ncnc3onc(-c4ccc(F)cc4)c23)CC1 ?
TexasRed fluor: 0.0708µM*[quencher]; TRb-SRC2 inh: -19.3%

What do the screens show for `CCC(C(=O)NCCc1ccc(OC)c(OC)c1)n1nc(C)c2sc3ccccc3c2c1=O` (configuration not stated)?
TexasRed fluor: -1.6%; TRb-SRC2 inh: 3.6%

What do the screens show for `Cc1ccc(NC(=O)c2c(C)nc3sc(C(=O)Nc4ccc(F)cc4)c(N)c3c2-c2ccc(Cl)cc2)c(C)c1`?
TexasRed fluor: -0.3%; TRb-SRC2 inh: 2.2%

How did C=CCn1c(N)c(C(=O)Nc2ccc(C)c(C)c2)c2nc3ccccc3nc21 do in these assays?
TSHR antag: 2.7; NPSR antag: inconclusive; Coupling enz: 5.2; TexasRed fluor: 0.9%; TRb-SRC2 inh: -9.4%

What do the screens show for `Cc1ccc2occ(CC(=O)Nc3ccc(S(=O)(=O)N4CCC(C)CC4)cc3)c2c1`?
TexasRed fluor: -17.4%; TRb-SRC2 inh: 4.0%

What do the screens show for `CC1(C(=O)NC2CCCCC2)Cc2ccccc2C(=O)N1Cc1ccc(F)cc1` (configuration not stated)?
TexasRed fluor: 31.6µM*[quencher]; TRb-SRC2 inh: -9.2%

How did CCOc1cc(/C=C2\C(=O)N(c3nc(-c4ccc(Br)cc4)cs3)N=C2c2ccccc2)ccc1O do in these assays?
TSHR antag: -10.2; TCR activator: -2.1%; NPSR antag: 10µM*; Coupling enz: 1.9; TexasRed fluor: 28.2µM*[quencher]; TRb-SRC2 inh: 20.4%

Results for COc1ccc(Cn2nnnc2C(C(C)C)N2CCN(c3ccccc3OC)CC2)cc1 (configuration not stated) ?
TSHR antag: -86.0*; TCR activator: 10.0%; NPSR antag: -20.5%[46.1 µM]; Coupling enz: -0.6; TexasRed fluor: -1.6%; TRb-SRC2 inh: -2.1%

How did Oc1c(CN2CCc3ccccc3C2)cc(Cl)c2cccnc12 do in these assays?
TSHR antag: 7.9; TCR activator: -7.9%; NPSR antag: 6.31µM*; Coupling enz: -15.1; TexasRed fluor: 2.2%; TRb-SRC2 inh: -12.5%

What do the screens show for `COc1ccccc1NC(=O)C1=C(C)NC(SCC(=O)c2ccc(C)cc2)=C(C#N)C1c1ccco1` (configuration not stated)?
TSHR antag: 2.8; NPSR antag: 6.31µM*; Coupling enz: 1.0; TexasRed fluor: -1.2%; TRb-SRC2 inh: -5.6%

Results for CCCSc1ncc(Cl)c(C(=O)Nc2ccc(S(=O)(=O)N(C)c3ccccc3)cc2)n1 ?
TexasRed fluor: 4.8%; TRb-SRC2 inh: 0.4%

How did CN1C(=O)/C(=C/c2ccc(OCc3ccccc3F)cc2)NC1=S do in these assays?
TSHR antag: -70.2*; TCR activator: -1.8%; Coupling enz: 2.2

Results for O=C(COC(=O)CC1CCS(=O)(=O)C1)Nc1ccc(F)cc1 (configuration not stated) ?
TCR activator: -3.3%

What do the screens show for `Cc1cc(C)cc(NC2=CC(c3cccc(F)c3)N(c3cc(C)cc(C)c3)C2=O)c1` (configuration not stated)?
TexasRed fluor: 3.9%; TRb-SRC2 inh: -1.5%

How did CCOC(=O)C1=C(c2ccccc2)O/C(=C(/C#N)C(F)(F)F)S1 do in these assays?
TSHR antag: -9.7; NPSR antag: 7.94µM*; Coupling enz: -0.4; TexasRed fluor: -0.5%; TRb-SRC2 inh: -2.8%

Results for Cc1cc(C=O)c(C)n1-c1ccc(Oc2ccc([N+](=O)[O-])cn2)cc1 ?
TSHR antag: 0.9; TCR activator: 11.7%[46.1 µM]; NPSR antag: -14.7%; Coupling enz: 7.9; TexasRed fluor: -0.7%; TRb-SRC2 inh: 6.9%

How did NS(=O)(=O)c1ccc(N=C2C(=O)Nc3ccccc32)cc1 do in these assays?
TSHR antag: -0.9; TCR activator: -5.4%; NPSR antag: -14.9%; Coupling enz: -4.4; TexasRed fluor: 0.0%; TRb-SRC2 inh: 4.8%

Results for CCOC(=O)c1sc(N)c(C(N)=O)c1C ?
TSHR antag: 17.7; TCR activator: 0.5%; NPSR antag: 11.9%; Coupling enz: -33.2*; TexasRed fluor: -3.9%; TRb-SRC2 inh: -8.2%

How did CNC(=O)C1CCC(Cn2c(=O)c3sccc3n(CC(=O)N3CCC(C)CC3)c2=O)CC1 (configuration not stated) do in these assays?
TexasRed fluor: -1.7%; TRb-SRC2 inh: 3.3%

What do the screens show for `O=C(c1cc2sccc2n1Cc1ccccc1)N1CCc2ccccc21`?
TSHR antag: -9.3; TCR activator: -6.0%; NPSR antag: 10µM*; Coupling enz: -3.1; TexasRed fluor: 3.5%; TRb-SRC2 inh: 2.3%

How did COc1cccc2c1C(=N)c1c(O)c3c(c(O)c1C2=O)CC(O)(C(C)=O)CC3OC1CC(N)C(O)C(C)O1 (configuration not stated) do in these assays?
TCR activator: 9.4%

What do the screens show for `N#Cc1cc([N+](=O)[O-])ccc1Oc1cccc(/C=N/NC(=O)c2cccc(Cl)c2)c1`?
TSHR antag: -39.5; TCR activator: -9.5%; NPSR antag: -29.6%[46.1 µM]; Coupling enz: -35.5*; TexasRed fluor: -2.6%; TRb-SRC2 inh: 8.1%

How did Cn1nc(-c2ccc(Cl)cc2)nc2c(=O)n(C)c(=O)nc1-2 do in these assays?
TSHR antag: -20.6; NPSR antag: 1µM*; Coupling enz: -76.1*; TexasRed fluor: -6.1%; TRb-SRC2 inh: inconclusive

What do the screens show for `Cc1ccc(S(=O)(=O)c2nc(-c3cccs3)oc2SCC(=O)Nc2cc(C)cc(C)c2)cc1`?
TexasRed fluor: -1.7%; TRb-SRC2 inh: 7.4%

How did CN1CC(=O)N(CC(=O)Nc2ccc(N(C)C)cc2)c2ccccc2C1=O do in these assays?
TCR activator: 8.7%; NPSR antag: inconclusive; Coupling enz: -41.7*; TexasRed fluor: -0.8%; TRb-SRC2 inh: 7.0%

Results for Cc1[nH][nH]c(=O)c1C(c1ccc(Br)cc1)c1c(C)[nH][nH]c1=O ?
TSHR antag: 7.7; TCR activator: -2.3%; Coupling enz: -3.2
